Data published in the supplement of paper PMC11001985.

These targets were tested with C#CCNC(=O)CCSSCCC(=O)NCCc1ccc(C=O)c(C=O)c1 (assay: lysine labeling ratio R10:1 (500 µM / 50 µM probe), SILAC-ABPP in living cells; higher = lower intrinsic lysine reactivity toward the probe, active = 2 or less). Conditions: HeLa; probe concentrations 500 vs 50 µM.
Outline: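 Each lysine carries an R value: the filtered median of MS1 peptide ratios of high probe to low probe, with the median then taken over forward and reverse replicates. These came from living SILAC light and heavy HeLa cells in PBS at room temperature labelled with an alkyne-tagged, disulfide-linked lysine probe at 500 µM or 50 µM, in forward and reverse swaps. The lysates were mixed, clicked to biotin-azide, trypsin-digested, captured on neutravidin, released by DTT, alkylated and run by LC-MS/MS on a TIMS-TOF Pro. The highest value allowed is 20.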

Chain of UniProt P35579 (P35579 whole entry): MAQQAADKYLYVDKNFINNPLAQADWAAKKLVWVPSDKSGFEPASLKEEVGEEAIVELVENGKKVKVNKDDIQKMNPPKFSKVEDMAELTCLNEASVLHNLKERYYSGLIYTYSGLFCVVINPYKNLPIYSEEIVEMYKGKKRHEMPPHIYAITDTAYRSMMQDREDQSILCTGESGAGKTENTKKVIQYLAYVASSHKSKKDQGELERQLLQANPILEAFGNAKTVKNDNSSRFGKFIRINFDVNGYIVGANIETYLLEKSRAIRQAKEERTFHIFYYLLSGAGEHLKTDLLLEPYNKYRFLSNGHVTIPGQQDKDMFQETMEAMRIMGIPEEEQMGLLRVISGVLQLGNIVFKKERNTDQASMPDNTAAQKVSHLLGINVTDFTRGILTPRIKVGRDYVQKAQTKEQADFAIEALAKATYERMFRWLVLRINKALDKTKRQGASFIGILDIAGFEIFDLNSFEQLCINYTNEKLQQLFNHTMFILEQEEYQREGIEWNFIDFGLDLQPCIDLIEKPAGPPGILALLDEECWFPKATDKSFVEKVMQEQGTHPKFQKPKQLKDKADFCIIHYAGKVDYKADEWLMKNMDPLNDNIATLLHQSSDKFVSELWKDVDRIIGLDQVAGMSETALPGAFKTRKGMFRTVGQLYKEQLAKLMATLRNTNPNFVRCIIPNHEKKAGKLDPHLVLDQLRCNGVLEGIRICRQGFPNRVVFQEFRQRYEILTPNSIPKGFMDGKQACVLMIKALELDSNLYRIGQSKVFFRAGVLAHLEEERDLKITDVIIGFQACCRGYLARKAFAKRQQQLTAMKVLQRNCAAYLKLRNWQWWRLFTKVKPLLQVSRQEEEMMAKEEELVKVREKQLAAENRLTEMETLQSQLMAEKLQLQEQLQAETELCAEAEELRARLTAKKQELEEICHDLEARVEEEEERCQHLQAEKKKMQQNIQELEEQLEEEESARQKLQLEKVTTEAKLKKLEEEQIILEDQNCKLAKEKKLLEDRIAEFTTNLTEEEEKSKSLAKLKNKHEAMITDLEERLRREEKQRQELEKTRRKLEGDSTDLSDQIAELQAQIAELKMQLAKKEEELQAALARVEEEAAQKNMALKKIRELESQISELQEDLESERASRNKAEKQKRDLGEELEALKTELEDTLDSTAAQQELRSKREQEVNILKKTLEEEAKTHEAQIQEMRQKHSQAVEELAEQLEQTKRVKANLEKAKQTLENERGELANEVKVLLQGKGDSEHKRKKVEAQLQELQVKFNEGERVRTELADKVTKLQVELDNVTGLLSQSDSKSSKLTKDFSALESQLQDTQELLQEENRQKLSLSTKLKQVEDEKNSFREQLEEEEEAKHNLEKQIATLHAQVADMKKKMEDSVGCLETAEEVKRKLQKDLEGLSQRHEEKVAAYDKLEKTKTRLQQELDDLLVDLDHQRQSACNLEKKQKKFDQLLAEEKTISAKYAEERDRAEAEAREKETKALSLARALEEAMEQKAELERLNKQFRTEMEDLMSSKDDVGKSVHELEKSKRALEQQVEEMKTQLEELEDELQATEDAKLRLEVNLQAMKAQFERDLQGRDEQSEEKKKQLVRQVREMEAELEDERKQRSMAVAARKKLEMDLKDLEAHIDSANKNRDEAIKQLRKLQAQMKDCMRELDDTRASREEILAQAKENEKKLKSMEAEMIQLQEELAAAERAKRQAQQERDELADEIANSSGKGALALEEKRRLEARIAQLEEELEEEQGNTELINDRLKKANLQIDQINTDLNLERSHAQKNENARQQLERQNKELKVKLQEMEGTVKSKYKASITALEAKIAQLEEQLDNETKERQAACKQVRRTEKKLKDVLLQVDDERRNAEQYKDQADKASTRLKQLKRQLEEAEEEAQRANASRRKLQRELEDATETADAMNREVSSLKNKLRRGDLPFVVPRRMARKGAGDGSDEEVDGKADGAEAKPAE
Chain of UniProt Q99985 (Q99985 whole entry): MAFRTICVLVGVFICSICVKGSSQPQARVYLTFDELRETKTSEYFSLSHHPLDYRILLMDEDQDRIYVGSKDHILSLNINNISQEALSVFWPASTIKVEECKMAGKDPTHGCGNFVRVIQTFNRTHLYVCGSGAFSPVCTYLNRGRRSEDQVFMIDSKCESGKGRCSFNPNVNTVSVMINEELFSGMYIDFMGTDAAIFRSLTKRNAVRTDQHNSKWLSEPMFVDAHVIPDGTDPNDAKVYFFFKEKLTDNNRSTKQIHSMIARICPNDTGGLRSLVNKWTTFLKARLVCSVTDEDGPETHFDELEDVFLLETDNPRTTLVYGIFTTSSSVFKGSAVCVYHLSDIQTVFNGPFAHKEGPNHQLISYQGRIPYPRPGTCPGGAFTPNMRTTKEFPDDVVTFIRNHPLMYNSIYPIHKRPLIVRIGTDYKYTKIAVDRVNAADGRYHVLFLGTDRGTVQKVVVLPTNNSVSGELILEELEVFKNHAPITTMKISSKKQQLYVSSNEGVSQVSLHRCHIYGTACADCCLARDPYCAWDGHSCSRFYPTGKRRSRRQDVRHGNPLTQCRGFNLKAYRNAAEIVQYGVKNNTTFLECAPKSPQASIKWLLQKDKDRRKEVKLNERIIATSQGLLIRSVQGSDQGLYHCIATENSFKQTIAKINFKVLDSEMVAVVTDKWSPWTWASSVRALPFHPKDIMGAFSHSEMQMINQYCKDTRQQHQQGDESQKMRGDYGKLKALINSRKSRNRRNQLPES
Chain of UniProt Q96JJ7 (Q96JJ7 whole entry): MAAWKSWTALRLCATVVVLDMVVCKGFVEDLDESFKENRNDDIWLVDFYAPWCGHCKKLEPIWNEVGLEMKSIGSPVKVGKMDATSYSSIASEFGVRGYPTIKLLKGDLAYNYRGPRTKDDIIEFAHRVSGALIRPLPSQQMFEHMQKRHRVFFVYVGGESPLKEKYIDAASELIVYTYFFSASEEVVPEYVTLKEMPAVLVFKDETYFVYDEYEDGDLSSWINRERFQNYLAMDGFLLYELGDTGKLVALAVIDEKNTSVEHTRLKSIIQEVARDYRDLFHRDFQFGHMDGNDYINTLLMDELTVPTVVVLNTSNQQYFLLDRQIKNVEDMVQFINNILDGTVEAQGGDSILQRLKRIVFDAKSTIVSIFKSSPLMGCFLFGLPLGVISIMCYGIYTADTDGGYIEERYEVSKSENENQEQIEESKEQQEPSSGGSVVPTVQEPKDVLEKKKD
Chain of UniProt P08727 (P08727 whole entry): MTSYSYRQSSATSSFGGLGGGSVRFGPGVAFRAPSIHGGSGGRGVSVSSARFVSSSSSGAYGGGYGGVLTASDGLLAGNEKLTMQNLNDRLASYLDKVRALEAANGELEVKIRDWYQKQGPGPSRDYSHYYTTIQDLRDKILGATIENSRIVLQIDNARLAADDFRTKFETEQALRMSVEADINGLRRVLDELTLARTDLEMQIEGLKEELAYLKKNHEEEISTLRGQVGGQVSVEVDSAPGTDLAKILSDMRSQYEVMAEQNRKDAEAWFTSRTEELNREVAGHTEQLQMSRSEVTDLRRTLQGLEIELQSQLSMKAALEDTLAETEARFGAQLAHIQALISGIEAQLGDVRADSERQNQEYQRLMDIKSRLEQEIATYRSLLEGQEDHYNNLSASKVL
Chain of UniProt Q13308 (Q13308 whole entry): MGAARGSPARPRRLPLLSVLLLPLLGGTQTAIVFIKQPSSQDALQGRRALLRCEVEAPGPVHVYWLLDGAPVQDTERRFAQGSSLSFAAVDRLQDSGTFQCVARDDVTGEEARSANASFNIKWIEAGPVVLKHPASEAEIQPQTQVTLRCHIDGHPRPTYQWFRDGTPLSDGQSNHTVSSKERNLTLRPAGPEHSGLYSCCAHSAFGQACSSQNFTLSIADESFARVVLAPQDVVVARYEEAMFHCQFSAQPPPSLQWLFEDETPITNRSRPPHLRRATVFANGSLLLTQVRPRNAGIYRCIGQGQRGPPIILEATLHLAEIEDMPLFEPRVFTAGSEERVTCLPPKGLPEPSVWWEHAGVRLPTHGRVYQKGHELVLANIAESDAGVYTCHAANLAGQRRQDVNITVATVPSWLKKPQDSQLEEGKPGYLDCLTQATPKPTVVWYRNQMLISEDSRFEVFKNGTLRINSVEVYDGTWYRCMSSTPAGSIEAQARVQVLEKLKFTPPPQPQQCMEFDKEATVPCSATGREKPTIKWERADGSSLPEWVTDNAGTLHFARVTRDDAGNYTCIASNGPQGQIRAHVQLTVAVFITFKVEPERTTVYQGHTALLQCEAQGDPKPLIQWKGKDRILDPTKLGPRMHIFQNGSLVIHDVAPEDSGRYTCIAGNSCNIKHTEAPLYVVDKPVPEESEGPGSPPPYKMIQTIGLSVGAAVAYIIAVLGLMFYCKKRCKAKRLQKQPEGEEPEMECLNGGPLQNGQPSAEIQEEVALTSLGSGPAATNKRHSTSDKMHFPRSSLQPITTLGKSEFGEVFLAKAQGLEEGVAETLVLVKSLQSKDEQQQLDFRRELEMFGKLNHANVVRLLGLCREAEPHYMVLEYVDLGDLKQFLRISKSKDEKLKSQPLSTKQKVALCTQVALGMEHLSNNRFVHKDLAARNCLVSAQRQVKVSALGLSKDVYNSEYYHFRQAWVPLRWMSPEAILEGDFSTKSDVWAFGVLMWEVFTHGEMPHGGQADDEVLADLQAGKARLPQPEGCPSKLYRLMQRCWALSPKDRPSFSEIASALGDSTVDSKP
Chain of UniProt P80723 (P80723 whole entry): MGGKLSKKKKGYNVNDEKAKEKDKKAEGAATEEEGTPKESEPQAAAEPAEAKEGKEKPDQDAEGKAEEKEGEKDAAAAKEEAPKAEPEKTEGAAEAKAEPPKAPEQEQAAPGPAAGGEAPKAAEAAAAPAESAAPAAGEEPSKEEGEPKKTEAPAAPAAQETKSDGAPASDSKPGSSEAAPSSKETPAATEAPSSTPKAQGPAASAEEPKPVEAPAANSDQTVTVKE
Chain of UniProt P49773 (P49773 whole entry): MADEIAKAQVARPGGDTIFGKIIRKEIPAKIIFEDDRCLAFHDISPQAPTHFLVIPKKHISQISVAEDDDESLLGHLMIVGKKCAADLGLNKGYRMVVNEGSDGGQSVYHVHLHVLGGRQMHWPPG

Target | lysine labeling ratio R10:1
COL5A1 (lysine site: K905) (UniProt P20908) | 3.42 (inactive)
UniProt O60245 (lysine site: K310) | 2.88 (inactive)
EPHB4 (lysine site: K474) (UniProt P54760) | 0.746 (active)
PTK7 (lysine site: K518) (UniProt Q13308) | 1.76 (active)
PA2G4 (lysine site: K376) (UniProt Q9UQ80) | 1.5 (active)
ACSL3 (lysine site: K422) (UniProt O95573) | 1.49 (active)
UniProt Q13275 (lysine site: K239) | 1.5 (active)
SEMA3C (lysine site: K416) (UniProt Q99985) | 2.36 (inactive)
CANX (lysine site: K118) (UniProt P27824) | 2.15 (inactive)
PDIA4 (lysine site: K582) (UniProt P13667) | 2.17 (inactive)
UniProt P21589 (lysine site: K232) | 1.92 (active)
TFRC (lysine site: K180) (UniProt P02786) | 2.39 (inactive)
UniProt Q9Y5I4 (lysine site: K686) | 5.99 (inactive)
MYO1C (lysine site: K667) (UniProt O00159) | 2.86 (inactive)
CD109 (lysine site: K952) (UniProt Q6YHK3) | 0.643 (active)
FAT4 (lysine site: K2561) (UniProt Q6V0I7) | 2.59 (inactive)
F2 (lysine site: K599) (UniProt P00734) | 6.29 (inactive)
MAGT1 (lysine site: K66) (UniProt Q9H0U3) | 4.14 (inactive)
TCP1 (lysine site: K199) (UniProt P17987) | 4.14 (inactive)
PTPRF (lysine site: K612) (UniProt P10586) | 4.74 (inactive)

Target | lysine labeling ratio R10:1
F11R (lysine site: K97) (UniProt Q9Y624) | 18.5 (inactive)
CCT6A (lysine site: K199) (UniProt P40227) | 0.593 (active)
BASP1 (lysine site: K143) (UniProt P80723) | 3.54 (inactive)
ITGA1 (lysine site: K563) (UniProt P56199) | 5.65 (inactive)
PTPRS (lysine site: K1001) (UniProt Q13332) | 4.13 (inactive)
HNRNPU (lysine site: K343) (UniProt Q00839) | 3.69 (inactive)
MYH9 (lysine site: K1492) (UniProt P35579) | 2.92 (inactive)
ITGA6 (lysine site: K404) (UniProt P23229) | 6.64 (inactive)
PDCD6IP (lysine site: K486) (UniProt Q8WUM4) | 0.775 (active)
UniProt Q96JJ7 (lysine site: K164) | 1.61 (active)
CTTN (lysine site: K161) (UniProt Q14247) | 1.61 (active)
HINT1 (lysine site: K30) (UniProt P49773) | 1.48 (active)
UniProt Q15303 (lysine site: K109) | 1.9 (active)
MYH9 (lysine site: K1845) (UniProt P35579) | 1.57 (active)
UniProt P08727 (lysine site: K265) | 3.48 (inactive)
SEMA3C (lysine site: K40) (UniProt Q99985) | 3.38 (inactive)
FLNB (lysine site: K1005) (UniProt O75369) | 4.49 (inactive)
HNRNPA1 (lysine site: K166) (UniProt P09651) | 7.94 (inactive)
EFNB2 (lysine site: K83) (UniProt P52799) | 2.34 (inactive)
WASF2 (lysine site: K109) (UniProt Q9Y6W5) | 1.24 (active)
